Data as given in PubChem BioAssay (Tox21).
Values joined by “and” are separate entries in the source; they are usually repeats but may differ in a detail not shown here. Equal entries are not always repeated. Results filed as inconclusive are left out. The source holds several records for some structures; these can differ, active in one and inactive in another. Active and inactive are the calls of the source. Calls follow the shape of the dose curve; as a rule, active = well fitted curve in the direction sought with a large enough effect in the repeat runs; inconclusive = weak or mixed curves; inactive = no such curve, though single readings can be large; an effect the other way counts as inactive or inconclusive.

Columns and labels:
[1] = A CellTox Green Cytotoxicity Assay to monitor cytotoxicity in HepG2 cells - 0 hour (AID 1224882); also: nearly all actives have a fitted effect of over 35% in size
How it was run: (§1)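 Read-out is fluorescence of a cyanine dye excluded from live cells that stains DNA of dead HepG2 cells, with signal proportional to cytotoxicity. Plates were read at 0, 8, 16, 24, 32 and 40 h after compound addition.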

[2] = A CellTox Green Cytotoxicity Assay to monitor cytotoxicity in HepG2 cells - 32 hour (AID 1224883); also: nearly all actives have a fitted effect of over 50% in size; also: potency is read from the fitted curve at half-maximal effect
How it was run: as §1

[3] = A CellTox Green Cytotoxicity Assay to monitor cytotoxicity in HEK293 cells - 8 hour (AID 1224884); also: nearly all actives have a fitted effect of over 35% in size; also: potency is read from the fitted curve at half-maximal effect
How it was run: (§2)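 Nonlytic real-time cytotoxicity: HEK293 + CellTox Green reagent plated, 5 h preincubation, pintool compound addition (23 nL in DMSO), 37 C for 40 h, fluorescence measured at successive time points.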

[4] = qHTS RealTime-Glo MT Cell Viability Assay in HepG2 cells - 16 hour (AID 1224885); also: nearly all actives have a fitted effect of over 50% in size; also: potency is read from the fitted curve at half-maximal effect
How it was run: (§3)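 HepG2 cells were seeded at 600 cells/well together with NanoLuc luciferase and a cell-permeant prosubstrate, preincubated 5 h at 37 C/5% CO2, then pin-dosed with compounds in DMSO. Nonlytic luminescence from viable cells was read at each time point.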

[5] = qHTS RealTime-Glo MT Cell Viability Assay in HEK293 cells - 24 hour (AID 1224886); also: nearly all actives have a fitted effect of over 50% in size; also: potency is read from the fitted curve at half-maximal effect; as to activity change, negative = cytotoxicity: top concentration of the series differs between compounds
How it was run: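 HEK293 cells were seeded at 600 cells/well together with NanoLuc luciferase and cell-permeant prosubstrate, preincubated 5 h at 37 C/5% CO2, then given compound in DMSO by pintool. Luminescence from viable-cell prosubstrate reduction was read repeatedly over 40 h.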

[6] = qHTS RealTime-Glo MT Cell Viability Assay in HEK293 cells - 8 hour (AID 1224887); also: nearly all actives have a fitted effect of over 50% in size; also: potency is read from the fitted curve at half-maximal effect; as to activity change, negative = cytotoxicity: top concentration of the series differs between compounds
How it was run: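 Cells were seeded together with NanoLuc luciferase and a prosubstrate that viable cells reduce to a luciferase substrate. After a 5 h incubation at 37 C/5% CO2, compounds were added and luminescence was measured repeatedly during 40 h of treatment.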

[7] = A CellTox Green Cytotoxicity Assay to monitor cytotoxicity in HEK293 cells - 16 hour (AID 1224888); also: nearly all actives have a fitted effect of over 35% in size; also: potency is read from the fitted curve at half-maximal effect
How it was run: as §2

[8] = qHTS assay to identify small molecule antagonists of the estrogen receptor alpha (ER-alpha) signaling pathway using the BG1 cell line in the presence of 0.1 nM 17-beta-estradiol - cell viability counter screen (AID 1259241); also: nearly all actives have a fitted effect of over 40% in size; also: potency is read from the fitted curve at half-maximal effect
How it was run: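 Cells were plated and left 24 hr, compounds in DMSO were pinned in, 17beta-estradiol was added to 0.1 nM final, and after 22 hr CellTiter-Fluor reagent was added for 30 min before fluorescence was read.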

[9] = qHTS RealTime-Glo MT Cell Viability Assay in HepG2 cells - 0 hour (AID 1224889); also: nearly all actives have a fitted effect of over 50% in size
How it was run: as §3

[10] = A CellTox Green Cytotoxicity Assay to monitor cytotoxicity in HepG2 cells - 8 hour (AID 1224890); also: nearly all actives have a fitted effect of over 45% in size; also: potency is read from the fitted curve at half-maximal effect
How it was run: as §1
% is scaled to controls: 0 for no effect and ±100 for the full control effect.

CCCCCCCCCCCCCCNCCO
inactive: Potency [1] | Potency [8]
active: Potency [2] 7.56 µM | Potency [3] 21.3 µM | Potency [4] 19 µM | Potency [5] 15.1 µM | Potency [6] 23.9 µM | Potency [7] 21.3 µM

Cc1cc(C)c(C=O)c(C)c1
inactive: Potency [1] | Potency [2] | Potency [3] | Potency [4] | Potency [5] | Potency [6] | Potency [7] | Potency [9] | Potency [8]

Brc1ccccn1
inactive: Potency [1] | Potency [2] | Potency [3] | Potency [4] | Potency [5] | Potency [6] | Potency [7] | Potency [9] | Potency [10] | Potency [8]

CC(=O)O[C@@H]1C[C@@H]2CC[C@@]1(C)C2(C)C
inactive: Potency [1] | Potency [2] | Potency [3] | Potency [4] | Potency [5] | Potency [6] | Potency [7] | Potency [10] | Potency [8]

CCOC(=O)COc1ccc(C)cc1
inactive: Potency [1] | Potency [2] | Potency [3] | Potency [4] | Potency [5] | Potency [6] | Potency [9] | Potency [10]

CCCCCCCC/C=C\CCCCCCCC(=O)OCCOC(=O)CCCCCCC/C=C\CCCCCCCC
inactive: Potency [1] | Potency [2] | Potency [3] | Potency [4] | Potency [5] | Potency [7] | Potency [10] | Potency [8]
active: Potency [6] 20.2 µM

O=S(=O)(O)c1cc(S(=O)(=O)O)c2ccc3c(S(=O)(=O)O)cc(S(=O)(=O)O)c4ccc1c2c43
inactive: cytotoxicity [1] -2.2% [at 15.8 µM] | cytotoxicity increase [2] -9.89% [at 15.8 µM] | cytotoxicity increase [3] -7.26% [at 15.8 µM] | activity change, negative = cytotoxic [4] 2.01% [at 15.8 µM] | activity change, negative = cytotoxicity [5] 1.56% [at 15.8 µM] | activity change, negative = cytotoxicity [6] -2.93% [at 15.8 µM] | activity change [7] -3.56% [at 15.8 µM, stronger effect = higher value] | activity change, negative = cytotoxicity [8] -2.07% [at 19 µM]

CC(C)=CC1CC(C)CCO1 (centres undefined)
inactive: Potency [1] | Potency [2] | Potency [3] | Potency [4] | Potency [5] | Potency [6] | Potency [7] | Potency [9] | Potency [10] | Potency [8]

CCCCCCCCCCc1ccccc1
inactive: Potency [1] | Potency [2] | Potency [3] | Potency [4] | Potency [5] | Potency [6] | Potency [7] | Potency [10] | Potency [8]

CCCCN(C)C
inactive: Potency [1] | Potency [2] | Potency [3] | Potency [4] | Potency [5] | Potency [6] | Potency [7] | Potency [9] | Potency [10] | Potency [8]

Clc1nc2ccccc2s1
inactive: Potency [1] | Potency [2] | Potency [3] | Potency [4] | Potency [5] | Potency [6] | Potency [7] | Potency [9] | Potency [10] | Potency [8]

CC1=CP(=O)(c2ccccc2)CC1 (centres undefined)
inactive: Potency [1] | Potency [2] | Potency [3] | Potency [4] | Potency [5] | Potency [6] | Potency [7] | Potency [9] | Potency [10] | Potency [8]

O=C1OC(=O)c2cccc3cccc1c23
inactive: Potency [1] | Potency [2] | Potency [3] | Potency [4] | Potency [5] | Potency [6] | Potency [7] | Potency [9] | Potency [10] | Potency [8]

CCCOc1sc(C(=O)N2CCC(c3cc(CN)ccc3F)CC2)c(C)c1Br
inactive: Potency [1]
active: Potency [2] 17.9 µM | Potency [3] 40 µM | Potency [4] 22.5 µM | Potency [5] 20 µM | Potency [6] 17.9 µM | Potency [7] 35.7 µM | Potency [10] 40 µM

CCCCCCCOC(=O)c1ccccc1C(=O)OCCCCCCC
inactive: Potency [1] | Potency [2] | Potency [3] | Potency [4] | Potency [5] | Potency [6] | Potency [7] | Potency [10]

CCOC(=O)CN
inactive: Potency [1] | Potency [2] | Potency [3] | Potency [4] | Potency [5] | Potency [6] | Potency [7] | Potency [9] | Potency [8]

c1cc2c3c(c1)ccc1cccc(c13)C2
inactive: Potency [1] | Potency [2] | Potency [4] | Potency [5] | Potency [6] | Potency [9] | Potency [10]
active: Potency [3] 56.1 µM

N#CSCSc1nc2ccccc2s1
inactive: Potency [1] | Potency [3] | Potency [7] | Potency [8]
active: Potency [2] 24.5 µM | Potency [4] 43.6 µM | Potency [5] 15.5 µM | Potency [6] 21.9 µM

CCOCOCC
inactive: Potency [1] | Potency [2] | Potency [3] | Potency [4] | Potency [5] | Potency [6] | Potency [7] | Potency [10] | Potency [8]

CC(COC(=O)c1ccccc1)OC(=O)c1ccccc1 (centres undefined)
inactive: Potency [1] | Potency [2] | Potency [3] | Potency [4] | Potency [5] | Potency [6] | Potency [7] | Potency [9] | Potency [10] | Potency [8]

C=CC(C)C#N (centres undefined)
inactive: Potency [1] | Potency [2] | Potency [3] | Potency [4] | Potency [5] | Potency [6] | Potency [7] | Potency [10] | Potency [8]

CCOCN(C(=O)CS(=O)(=O)O)c1c(C)cccc1CC
inactive: Potency [1] | Potency [2] | Potency [3] | Potency [4] | Potency [5] | Potency [6] | Potency [7] | Potency [9] | Potency [10] | Potency [8]

COC(=O)CC#N
inactive: Potency [1] | Potency [2] | Potency [3] | Potency [4] | Potency [5] | Potency [6] | Potency [7] | Potency [9] | Potency [8]

C[C@H]1O[C@@H](O[C@H]2[C@@H](O)C[C@H](O[C@H]3[C@@H](O)C[C@H](O[C@H]4CC[C@@]5(C)[C@H](CC[C@@H]6[C@@H]5C[C@@H](O)[C@]5(C)[C@@H](C7=CC(=O)OC7)CC[C@]65O)C4)O[C@@H]3C)O[C@@H]2C)C[C@H](O)[C@@H]1O
active: Potency [5] 69.2 nM and 61 nM
inactive: Potency [1] | Potency [2] | Potency [3] | Potency [4] | Potency [6] | Potency [7] | Potency [9] | Potency [10] | Potency [8]

Cc1cccc(N(C)C)c1
inactive: Potency [1] | Potency [2] | Potency [3] | Potency [4] | Potency [5] | Potency [6] | Potency [9] | Potency [10]

CN1CN(C)CN(C)C1
inactive: Potency [1] | Potency [2] | Potency [3] | Potency [4] | Potency [5] | Potency [6] | Potency [7] | Potency [8]

CC1(C)C(=O)N(Br)C(=O)N1Br
inactive: Potency [1] | Potency [2] | Potency [3] | Potency [4] | Potency [5] | Potency [6] | Potency [7] | Potency [9] | Potency [8]

C=CC(=O)OCCN(CC)CC
inactive: Potency [1] | Potency [2] | Potency [3] | Potency [4] | Potency [5] | Potency [6] | Potency [7] | Potency [9] | Potency [8]

C=CC(=C)CC/C=C(\C)CCC=C(C)C
inactive: cytotoxicity [1] -7.07% [at 15.8 µM] | cytotoxicity increase [2] 2.06% [at 15.8 µM] | cytotoxicity increase [3] 0.0594% [at 15.8 µM] | activity change, negative = cytotoxic [4] 1.17% [at 15.8 µM] | activity change, negative = cytotoxicity [5] -7.54% [at 15.8 µM] | activity change, negative = cytotoxicity [6] -9.22% [at 15.8 µM] | activity change [7] 2.36% [at 15.8 µM, stronger effect = higher value] | activity change, negative = cytotoxicity [9] 8.34% [at 15.8 µM] | cytotoxicity increase [10] 2.8% [at 15.8 µM] | activity change, negative = cytotoxicity [8] 2.52% [at 19 µM]

CCCCC(CC)COC(=O)c1ccc(O)cc1 (centres undefined)
inactive: Potency [1] | Potency [4] | Potency [9] | Potency [8]
active: Potency [2] 34.7 µM | Potency [3] 43.5 µM | Potency [5] 54.7 µM | Potency [10] 38.9 µM

C=C(C)CCCC
inactive: Potency [1] | Potency [2] | Potency [3] | Potency [4] | Potency [5] | Potency [6] | Potency [10] | Potency [8]

Cc1cnccn1
inactive: Potency [1] | Potency [2] | Potency [3] | Potency [4] | Potency [5] | Potency [6] | Potency [9] | Potency [10] | Potency [8]

CCC1(c2cnc[nH]2)Cc2ccccc2C1
inactive: Potency [1] | Potency [2] | Potency [3] | Potency [4] | Potency [6] | Potency [7] | Potency [9] | Potency [10]

CCCCCCCCCCCCCOP(=O)(O)O
inactive: Potency [1] | Potency [2] | Potency [3] | Potency [4] | Potency [5] | Potency [7] | Potency [9] | Potency [10] | Potency [8]

CC(C)c1ccc(O)c(C(C)C)c1
active: Potency [2] 27.5 µM | Potency [10] 43.6 µM
inactive: Potency [1] | Potency [3] | Potency [4] | Potency [5] | Potency [9]

OCCN1CN(CCO)CN(CCO)C1
inactive: Potency [1] | Potency [2] | Potency [3] | Potency [4] | Potency [5] | Potency [6] | Potency [10] | Potency [8]

CCC(C)C(=O)OC (centres undefined)
inactive: Potency [1] | Potency [2] | Potency [3] | Potency [4] | Potency [5] | Potency [7] | Potency [10] | Potency [8]

CC1=C(/C=C/C(C)=C/C=C/C(C)=C/C(=O)Nc2ccc(O)cc2)C(C)(C)CCC1
inactive: Potency [1] | Potency [3] | Potency [10]
inactive and 26.8 µM (active): Potency [4]
active: Potency [2] 50.2 µM and 26.8 µM | Potency [5] 893 nM and 338 nM | Potency [8] 55.9 µM and 11.9 µM
